According to PubChem BioAssay (EPA / NIEHS):
Activity calls are given as the source filed them. The calls were made as follows: active = hit-call score of the fitted dose curve at least 0.9, where 1 is the maximum; inactive = score below 0.9.

assay: BSK_BE3C_SRB: Viability Assessment in the BioMAP Diversity Plus: BE3C Assay (AID 2283028); settings: primary human bronchial epithelial cells;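 as to AC50: fitted both ways so AC50 may mark signal gain or loss versus DMSO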
Protocol: BSK_BE3C is a cell-based, multiplexed-readout assay that uses bronchial epithelial cell, a human lung primary cell, with measurements taken at 24 hours after chemical dosing in a 96-well plate.BSK_BE3C_SRB is an assay component measured in the BSK_BE3C assay. It measures 0.1% sulforhodamine related to cell death using Sulforhodamine staining technology.Data from the assay component BSK_BE3C_SRB was analyzed into 1 assay endpoint. This assay endpoint, BSK_BE3C_SRB, was analyzed with bidirectional fitting relative to DMSO as the negative control and baseline of activity. Using a type of viability reporter, gain or loss-of-signal activity can be used to understand changes in the signaling. Furthermore, this assay endpoint can be referred to as a primary readout, because this assay has produced multiple assay endpoints where this one serves a signaling function. To generalize the intended target to other relatable targets, this assay endpoint is annotated to the cell morphology intended target family, where the subfamily is cell conformation.
The levels of cell surface (or secreted, indicated by the prefix "s") biomarker endpoints were measured by ELISA. Overt cytotoxicity to cells in confluent adherent cultures (all systems other than the BT system) was assessed by measuring total protein levels using sulforhodamine B (SRB) staining in parallel cultures at the time of biomarker measurements, indicated as SRB endpoints. For proliferation assays for adherent cell types, individual cell types are cultured at sub-confluence and relative cell numbers quantified by SRB staining at time points optimized for each system (48 h: 3C and CASM3C systems; 72 h: BT and HDF3CGF systems; 96 h: SAg system). SRB was performed by staining cells with 0.1% SRB after fixation with 10% TCA and reading wells at 560 nm.Viability and proliferation of PBMC (T cells) was quantified by Alamar Blue reduction for the SAg and BT systems. For PBMC viability (referred to as PBMC Cytotoxicity within the assay endpoint names), cells were plated (75,000/well in a 96-well plate) and then chemical samples added for 1 h before addition of activators, SEB and TSST-1 (20 ng/mL final concentration each). Cells were incubated for 90 h. Then, Alamar Blue (20 uL/well) (Invitrogen, Cat DAL1100) was added for 6 h, and the plates were read with a fluorescence microplate reader at 546/580 nm (excitation/emission). For PBMC proliferation, cells were plated and activated as above but incubated for only 16 h prior to addition of Alamar Blue. Plates were read after 6 h.

Q: Which outcome does the source give for `Nc1cnn(-c2ccccc2)c(=O)c1Cl` here?
A: inactive

Q: With `CCOc1cc(C(C)(C)C)ccc1C1COC(c2c(F)cccc2F)=N1` (stereo not given) as the molecule, how does the AC50 read?
A: 20 µM (active)

Q: Which outcome does the source give for `COC(=O)NS(=O)(=O)c1ccc(N)cc1` here?
A: inactive

Q: Which outcome does the source give for `CNC(=O)Oc1cccc2ccccc12` here?
A: inactive

Q: For `CC(C)NC(=O)N1CC(=O)N(c2cc(Cl)cc(Cl)c2)C1=O`, which outcome is on record?
A: inactive

Q: Which outcome does the source give for `CCOC(=O)C(C)OC(=O)c1cc(Oc2ccc(C(F)(F)F)cc2Cl)ccc1[N+](=O)[O-]` (stereo not given) here?
A: inactive

Q: For `Cc1cnc(C2=NC(C)(C(C)C)C(=O)N2)c(C(=O)O)c1` (stereo not given), which outcome is on record?
A: inactive

Q: Which outcome does the source give for `Clc1cccc(C(Cl)(Cl)Cl)n1` here?
A: inactive

Q: With `CC(C)C1(C)N=C(c2ncccc2C(=O)O)NC1=O` (stereo not given) as the molecule, how does the outcome read?
A: inactive

Q: Which AC50 does the source give for `COC(=O)N(C(=O)N1CO[C@@]2(C(=O)OC)Cc3cc(Cl)ccc3C2=N1)c1ccc(OC(F)(F)F)cc1` here?
A: 5.81 µM (active)

Q: Which AC50 does the source give for `CCCCOCN(C(=O)CCl)c1c(CC)cccc1CC` here?
A: 31.1 µM (active)

Q: For `CCOP(=S)(OCC)Oc1nc(Cl)n(C(C)C)n1`, which outcome is on record?
A: inactive

Q: For `CC(C)Nc1nc(Cl)nc(NC(C)C)n1`, which outcome is on record?
A: inactive

Q: With `CS(=O)(=O)c1cc(C(F)(F)F)ccc1C(=O)c1cnoc1C1CC1` as the molecule, how does the outcome read?
A: inactive

Q: Which outcome does the source give for `C=CCOC(=O)C(C)(C)OC(=O)c1cc(-n2c(=O)cc(C(F)(F)F)n(C)c2=O)ccc1Cl` here?
A: inactive

Q: With `CC(C)=CC1C(C(=O)OCc2coc(Cc3ccccc3)c2)C1(C)C` (stereo not given) as the molecule, how does the AC50 read?
A: 10.8 µM (active)

Q: Which outcome does the source give for `Cc1nc(N(C)C)nc(OC(=O)N(C)C)c1C` here?
A: inactive

Q: For `N#Cc1c(Cl)cccc1Cl`, which outcome is on record?
A: inactive

Q: With `Clc1nc(Cl)nc(Nc2ccccc2Cl)n1` as the molecule, how does the outcome read?
A: inactive

Q: Which outcome does the source give for `COc1cc(OC)nc(NC(=O)NS(=O)(=O)c2ncccc2OCC(F)(F)F)n1` here?
A: inactive

Q: With `COP(=S)(OC)SCn1nnc2ccccc2c1=O` as the molecule, how does the outcome read?
A: inactive

Q: With `CCOP(=O)(OCC)Oc1nc(Cl)c(Cl)cc1Cl` as the molecule, how does the AC50 read?
A: 4.23 µM (active)

Q: With `COCC(C)N(C(=O)CCl)c1c(C)csc1C` (stereo not given) as the molecule, how does the outcome read?
A: inactive

Q: With `CC1(C)C(C=C(Cl)Cl)C1C(=O)OC(C#N)c1cccc(Oc2ccccc2)c1` (stereo not given) as the molecule, how does the outcome read?
A: inactive

Q: With `N#Cc1c[nH]cc1-c1cccc2c1OC(F)(F)O2` as the molecule, how does the outcome read?
A: inactive

Q: With `CC(C)N1C(=O)c2ccccc2NS1(=O)=O` as the molecule, how does the outcome read?
A: inactive

Q: With `CO/N=C(/C1=NOCCO1)c1ccccc1Oc1ncnc(Oc2ccccc2Cl)c1F` as the molecule, how does the outcome read?
A: inactive

Q: With `C=C(C)CN(CC)c1c([N+](=O)[O-])cc(C(F)(F)F)cc1[N+](=O)[O-]` as the molecule, how does the outcome read?
A: inactive

Q: Which outcome does the source give for `CNC(=O)N(C)c1nnc(C(C)(C)C)s1` here?
A: inactive

Q: Which outcome does the source give for `CN=C=S` here?
A: inactive

Q: For `CCCC(=NOCC)C1=C(O)CC(CC(C)SCC)CC1=O` (stereo not given), which outcome is on record?
A: inactive

Q: With `CN/C(=N\[N+](=O)[O-])NCc1cnc(Cl)s1` as the molecule, how does the outcome read?
A: inactive

Q: For `COc1cc(Cl)c(OC)cc1Cl`, which outcome is on record?
A: inactive

Q: With `CC1(C)CON(Cc2ccccc2Cl)C1=O` as the molecule, how does the outcome read?
A: inactive

Q: Which outcome does the source give for `CCNC(=O)NC(=O)C(C#N)=NOC` here?
A: inactive

Q: For `COP(=S)(OC)Oc1ccc([N+](=O)[O-])c(C)c1`, which outcome is on record?
A: inactive

Q: Which AC50 does the source give for `Cc1ccc(N=CN(C)C=Nc2ccc(C)cc2C)c(C)c1` here?
A: 28.2 µM (active)

Q: With `COC(=O)c1c(C(F)F)nc(C(F)(F)F)c(C2=NCCS2)c1CC(C)C` as the molecule, how does the outcome read?
A: inactive

Q: Which outcome does the source give for `O=C1C2CC=CCC2C(=O)N1SC(Cl)(Cl)Cl` (stereo not given) here?
A: inactive

Q: Which outcome does the source give for `CC(C)Oc1cccc(NC(=O)c2ccccc2C(F)(F)F)c1` here?
A: inactive
